Reference: PubChem BioAssay (EPA / NIEHS)
Values joined by “and” are separate entries in the source; they are usually repeats but may differ in a detail not shown here. Equal values may be shown once. Results filed as inconclusive are left out. Active and inactive are the calls of the source. The calls were made as follows: active = hit-call score of the fitted dose curve at least 0.9, where 1 is the maximum; inconclusive = response in the unintended direction; inactive = score below 0.9.

What follows are compounds tested against Cellular tumor antigen p53 (Homo sapiens) (UniProt P04637) (assay: TOX21_p53_BLA_p5_ratio: Tox21 HCT-116 p53 Agonism Beta-lactamase Assay, Ratio, Phase 5 (AID 2283599)).
Outline: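 HCT-116 p53-bla cells (4000/well) plated 5 h, dosed with compound (217-fold DMSO dilution) for 16 h at 37 C; CCF4-AM substrate 2 h at room temperature. Activity is the 460/530 nm emission ratio (405 nm excitation), fitted in gain-of-signal direction versus DMSO.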

Sequence of Cellular tumor antigen p53 (Homo sapiens) (P04637 whole entry, looked up): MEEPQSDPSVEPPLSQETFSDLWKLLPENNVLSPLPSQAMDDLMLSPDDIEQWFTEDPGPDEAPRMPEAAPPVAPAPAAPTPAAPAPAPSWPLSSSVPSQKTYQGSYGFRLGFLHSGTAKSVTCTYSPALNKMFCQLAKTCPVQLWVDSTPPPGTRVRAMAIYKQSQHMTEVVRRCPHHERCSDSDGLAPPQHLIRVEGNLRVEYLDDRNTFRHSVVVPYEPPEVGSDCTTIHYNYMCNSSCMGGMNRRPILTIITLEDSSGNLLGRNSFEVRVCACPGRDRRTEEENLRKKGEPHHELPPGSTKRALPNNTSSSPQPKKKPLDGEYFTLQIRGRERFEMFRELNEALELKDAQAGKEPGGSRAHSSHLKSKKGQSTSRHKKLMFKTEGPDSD

Structure (SMILES) | outcome | AC50
CC(C)OC(=O)Cc1ccccc1 | inactive | 
BrC(Br)C(Br)(Br)Br | inactive | 
CCOC(=O)C1(c2ccccc2)CCN(CCC(C#N)(c2ccccc2)c2ccccc2)CC1 |  | 56.4 µM (active) and 23.9 µM (active)
CCCC(C)(COC(N)=O)COC(=O)NC(C)C (configuration not stated) | inactive | 
C=CC[C@]1(O)CC[C@H]2[C@@H]3CCC4=CC(=O)CCC4=C3C=C[C@@]21C | inactive | 
O=c1c2ccccc2[se]n1-c1ccccc1 | inactive | 
COc1cccc2c1cc([N+](=O)[O-])c1c(C(=O)O)cc3c(c12)OCO3 |  | 13.2 µM (active)
CCN(CC)CCO[C@H]1CC[C@@]2(C)C(=CC[C@@H]3[C@@H]2CC[C@]2(C)C(=O)CC[C@@H]32)C1 | inactive | 
Nc1ccccc1C(=O)OCC=Cc1ccccc1 | inactive | 
CNC(=O)ON=C(CSC)C(C)(C)C | inactive | 
O=c1oc2ccccc2c(O)c1Cc1c(O)c2ccccc2oc1=O |  | 3.93 µM (active)
Oc1cc(Cl)cc(Cl)c1 |  | 85.2 µM (active)
N=C(N)[Se] | inactive | 
c1ccc2c(c1)cc1ccc3cccc4ccc2c1c34 |  | 1.56 µM (active)
CCC[CH2][Sn]([CH2]CCC)([CH2]CCC)[O][Sn]([CH2]CCC)([CH2]CCC)[CH2]CCC |  | 2.03 µM (active)
O=C(O)/C=C\C(=O)O | inactive | 
Cc1cc(C(C)(C)c2cc(C)c(O)c(C)c2)cc(C)c1O |  | 58.5 µM (active)
